Experimental data: the supplement of paper PMC11732987, “Enantioselective OTUD7B fragment discovery through chemoproteomics screening and high-throughput optimisation” (Communications Chemistry, 2025)

Tests used:
Assay in all cases: log2 ratio of Biotin-Ahx-Ub-VS probe labelling (compound/DMSO); higher = less target engagement, active = hit call of the paper (q ≤ 0.05, log2 ratio ≤ -1)
Settings in all cases: treatment time: 3 h
[1] = compound: CCC1N(CCc2sccc12)C(=O)CCl
Procedure, shortened: (§1)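 For activity-based profiling, 495 µg portions of HEK293T lysate in Tris/CHAPS/IGEPAL buffer with protease inhibitors were treated in triplicate with compound at 50 or 200 µM or with DMSO for 3 h. A 1 h incubation with Biotin-Ahx-Ub-VS (0.5 µM final) followed, then NeutrAvidin enrichment, LysC and trypsin digestion and diaPASEF LC-MS/MS. The compound/DMSO base-two log ratios were averaged from median-normalised label-free quantities using an unpaired t-test. Proteins needed at least 2 unique peptides to be included.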

[2] = compound: CN1c2ccccc2C(CS1(=O)=O)NC(=O)CCl
Procedure, shortened: as §1

[3] = compound: Cl.ClCC(=O)N1CCc2ncncc2C1
Procedure, shortened: as §1

[4] = compound: Cl.Cn1ncc2C(CCCc12)NC(=O)CCl
Procedure, shortened: as §1

[5] = compound: ClCC(=O)NC1CCOc2ccccc12
Procedure, shortened: as §1

[6] = compound: ClCC(=O)NC1CCCc2ccccc12
Procedure, shortened: (§2)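 These values are averaged ratios of compound to vehicle, tested by unpaired t-test. HEK293T lysate (495 µg per sample) was preincubated in triplicate with compound across a concentration series or vehicle for 3 h and then with Biotin-Ahx-Ub-VS at 0.5 µM final for 1 h. Deubiquitinases carrying the probe were NeutrAvidin-enriched, digested with LysC and trypsin, and measured by diaPASEF LC-MS/MS. Ratios are expressed as log2 from global-median-normalised Spectronaut label-free quantities, and only proteins with two or more unique peptides were included.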

[7] = compound: ClCC(=O)N[C@@H]1CCCc2ccccc12
Procedure, shortened: as §2

[8] = compound: ClCC(=O)N[C@H]1CCCc2ccccc12
Procedure, shortened: as §2

[9] = compound: CCC1N(CCc2cc(OC)c(Cl)cc12)C(=O)CCl
Procedure, shortened: as §1

[10] = compound: CCCC1N(CCc2cc(OC)c(OC)cc12)C(=O)CCl
Procedure, shortened: as §1

[11] = compound: CN(Cc1cccc(Br)c1)C(=O)CCl
Procedure, shortened: as §1

[12] = compound: CN(Cc1cccc(OCc2ccccc2C)c1)C(=O)CCl
Procedure, shortened: as §1

[13] = compound: CN(Cc1ccccc1)C(=O)CCl
Procedure, shortened: as §1

[14] = compound: COc1ccc(CN(C)C(=O)CCl)cc1
Procedure, shortened: as §1

[15] = compound: COc1cccc(CN(CCCc2ccccc2)C(=O)CCl)c1
Procedure, shortened: as §1

[16] = compound: ClCC(=O)N1CCc2cc(Cl)c(Cl)cc2C1
Procedure, shortened: as §1

[17] = compound: ClCC(=O)N1CCc2nc(ncc2C1)-c1ccccc1
Procedure, shortened: as §1

[18] = compound: ClCC(=O)N1CCc2nocc2C1
Procedure, shortened: as §1

[19] = compound: ClCC(=O)N1CCc2scc(Br)c2C1
Procedure, shortened: as §1

[20] = compound: ClCC(=O)NC(C1CCCC1)c1cccs1
Procedure, shortened: as §1

Measured: log2 ratio of Biotin-Ahx-Ub-VS probe labelling

UniProt Q5T2D3
Sequence of UniProt Q5T2D3 (Q5T2D3 whole entry): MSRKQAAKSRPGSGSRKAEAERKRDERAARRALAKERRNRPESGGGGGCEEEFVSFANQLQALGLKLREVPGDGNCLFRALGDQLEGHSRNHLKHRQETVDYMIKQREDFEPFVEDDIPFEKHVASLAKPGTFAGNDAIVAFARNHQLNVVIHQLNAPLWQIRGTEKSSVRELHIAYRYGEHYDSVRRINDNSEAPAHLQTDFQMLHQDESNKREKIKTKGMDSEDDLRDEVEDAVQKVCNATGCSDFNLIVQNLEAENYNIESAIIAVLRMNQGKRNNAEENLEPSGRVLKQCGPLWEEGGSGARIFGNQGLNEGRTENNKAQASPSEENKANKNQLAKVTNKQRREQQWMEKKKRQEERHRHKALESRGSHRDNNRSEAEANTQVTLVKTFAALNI
inactive: [1]; compound concentration: 50uM -0.152 | [1]; compound concentration: 200uM -0.102 | [2]; compound concentration: 50uM -0.294 | [2]; compound concentration: 200uM -0.292 | [3]; compound concentration: 50uM -0.0797 | [3]; compound concentration: 200uM -0.274 | [4]; compound concentration: 50uM -0.136 | [4]; compound concentration: 200uM 0.135 | [5]; compound concentration: 50uM -0.0283 | [5]; compound concentration: 200uM -0.137 | [6]; compound concentration: 0.78uM -0.198 | [6]; compound concentration: 1.56uM -0.0928 | [6]; compound concentration: 3.13uM -0.11 | [6]; compound concentration: 6.25uM -0.192 | [6]; compound concentration: 12.5uM -0.113 | [6]; compound concentration: 25uM 0.0408 | [6]; compound concentration: 50uM -0.0723 | [6]; compound concentration: 100uM -0.0612 | [6]; compound concentration: 200uM -0.179 | [7]; compound concentration: 0.78uM -0.153 | [7]; compound concentration: 1.56uM -0.131 | [7]; compound concentration: 3.13uM -0.0877 | [7]; compound concentration: 6.25uM -0.0936 | [7]; compound concentration: 12.5uM -0.0592 | [7]; compound concentration: 25uM -0.125 | [7]; compound concentration: 50uM -0.234 | [7]; compound concentration: 100uM -0.0551 | [7]; compound concentration: 200uM -0.296 | [8]; compound concentration: 0.78uM -0.237 | [8]; compound concentration: 1.56uM -0.21 | [8]; compound concentration: 3.13uM -0.232 | [8]; compound concentration: 6.25uM -0.0509 | [8]; compound concentration: 12.5uM 0.00779 | [8]; compound concentration: 25uM -0.0485 | [8]; compound concentration: 50uM 0.0602 | [8]; compound concentration: 100uM 0.0541 | [8]; compound concentration: 200uM -0.193 | [9]; compound concentration: 50uM 0.0656 | [9]; compound concentration: 200uM -0.0849 | [10]; compound concentration: 50uM -0.315 | [10]; compound concentration: 200uM -0.497 | [11]; compound concentration: 50uM 0.00241 | [11]; compound concentration: 200uM -0.212 | [12]; compound concentration: 50uM -0.549 | [12]; compound concentration: 200uM -0.332 | [13]; compound concentration: 50uM -0.381 | [13]; compound concentration: 200uM -0.198 | [14]; compound concentration: 50uM -0.229 | [14]; compound concentration: 200uM 0.0599 | [15]; compound concentration: 50uM -0.157 | [15]; compound concentration: 200uM -0.202 | [16]; compound concentration: 50uM 0.0943 | [16]; compound concentration: 200uM -0.112 | [17]; compound concentration: 50uM 0.0194 | [17]; compound concentration: 200uM -0.186 | [18]; compound concentration: 50uM -0.173 | [18]; compound concentration: 200uM -0.329 | [19]; compound concentration: 50uM -0.0373 | [19]; compound concentration: 200uM 0.0195 | [20]; compound concentration: 50uM -0.0592 | [20]; compound concentration: 200uM -0.12

UniProt Q9UGI0
Sequence of UniProt Q9UGI0 (Q9UGI0 whole entry): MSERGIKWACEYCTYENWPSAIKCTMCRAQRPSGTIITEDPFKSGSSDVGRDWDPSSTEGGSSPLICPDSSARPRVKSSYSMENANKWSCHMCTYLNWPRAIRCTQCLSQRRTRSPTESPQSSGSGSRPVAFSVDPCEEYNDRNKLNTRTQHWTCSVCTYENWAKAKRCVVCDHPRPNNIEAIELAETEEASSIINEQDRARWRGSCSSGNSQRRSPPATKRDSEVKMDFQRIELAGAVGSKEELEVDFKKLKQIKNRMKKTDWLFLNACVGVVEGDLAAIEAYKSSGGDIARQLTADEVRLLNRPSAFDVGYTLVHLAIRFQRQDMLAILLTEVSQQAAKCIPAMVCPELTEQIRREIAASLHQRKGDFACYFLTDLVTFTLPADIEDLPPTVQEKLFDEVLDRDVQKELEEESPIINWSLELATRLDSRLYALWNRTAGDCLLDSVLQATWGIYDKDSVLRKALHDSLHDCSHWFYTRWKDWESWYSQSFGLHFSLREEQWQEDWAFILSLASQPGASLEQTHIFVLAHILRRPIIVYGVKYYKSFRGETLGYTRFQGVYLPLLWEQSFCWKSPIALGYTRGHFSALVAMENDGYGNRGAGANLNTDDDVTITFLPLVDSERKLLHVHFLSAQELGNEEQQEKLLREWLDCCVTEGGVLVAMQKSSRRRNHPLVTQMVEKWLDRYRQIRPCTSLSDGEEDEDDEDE
inactive: [1]; compound concentration: 50uM -0.292 | [1]; compound concentration: 200uM -0.203 | [2]; compound concentration: 50uM -0.406 | [2]; compound concentration: 200uM 0.104 | [3]; compound concentration: 50uM -0.538 | [3]; compound concentration: 200uM -0.31 | [4]; compound concentration: 50uM -0.202 | [4]; compound concentration: 200uM 0.279 | [5]; compound concentration: 50uM 0.0945 | [5]; compound concentration: 200uM -0.4 | [6]; compound concentration: 0.78uM -0.0262 | [6]; compound concentration: 1.56uM 0.0502 | [6]; compound concentration: 3.13uM -0.0706 | [6]; compound concentration: 6.25uM 0.0502 | [6]; compound concentration: 12.5uM 0.00734 | [6]; compound concentration: 25uM -0.073 | [6]; compound concentration: 50uM -0.0421 | [6]; compound concentration: 100uM -0.161 | [6]; compound concentration: 200uM -0.304 | [7]; compound concentration: 0.78uM 0.0537 | [7]; compound concentration: 1.56uM -0.0707 | [7]; compound concentration: 3.13uM 0.111 | [7]; compound concentration: 6.25uM -0.134 | [7]; compound concentration: 12.5uM -0.0472 | [7]; compound concentration: 25uM -0.0247 | [7]; compound concentration: 50uM -0.136 | [7]; compound concentration: 100uM -0.218 | [7]; compound concentration: 200uM -0.262 | [8]; compound concentration: 0.78uM -0.114 | [8]; compound concentration: 1.56uM 0.117 | [8]; compound concentration: 3.13uM -0.00437 | [8]; compound concentration: 6.25uM -0.00155 | [8]; compound concentration: 12.5uM -0.143 | [8]; compound concentration: 25uM -0.115 | [8]; compound concentration: 50uM 0.0192 | [8]; compound concentration: 100uM -0.022 | [8]; compound concentration: 200uM -0.133 | [9]; compound concentration: 50uM -0.0637 | [9]; compound concentration: 200uM -0.0883 | [10]; compound concentration: 50uM -0.0341 | [10]; compound concentration: 200uM -0.418 | [11]; compound concentration: 50uM -0.13 | [11]; compound concentration: 200uM -0.336 | [12]; compound concentration: 50uM -0.392 | [12]; compound concentration: 200uM -0.664 | [13]; compound concentration: 50uM -0.482 | [13]; compound concentration: 200uM -0.697 | [14]; compound concentration: 50uM -0.127 | [14]; compound concentration: 200uM -0.258 | [15]; compound concentration: 50uM -0.157 | [15]; compound concentration: 200uM -0.231 | [16]; compound concentration: 50uM 0.132 | [16]; compound concentration: 200uM -0.542 | [17]; compound concentration: 50uM 0.0381 | [17]; compound concentration: 200uM -0.223 | [18]; compound concentration: 50uM -0.539 | [19]; compound concentration: 50uM -0.277 | [20]; compound concentration: 50uM -0.0906 | [20]; compound concentration: 200uM 0.116
active: [18]; compound concentration: 200uM -1.16 | [19]; compound concentration: 200uM -1.14
